Results reported in PubChem BioAssay (EPA / NIEHS).
Values joined by “and” are separate entries in the source; they are usually repeats but may differ in a detail not shown here. Equal values may be shown once. Records with an inconclusive call do not appear. The source holds several records for some structures; these can differ, active in one and inactive in another. Active and inactive are the calls of the source. The calls were made as follows: active = hit-call score of the fitted dose curve at least 0.9, where 1 is the maximum; inconclusive = response in the unintended direction; inactive = score below 0.9.

Each compound was assayed against Cellular tumor antigen p53 (Homo sapiens) (UniProt P04637) (assay: TOX21_p53_BLA_p4_ratio: Tox21 HCT-116 p53 Agonism Beta-lactamase Assay, Ratio, Phase 4 (AID 2283601)).
Chain of Cellular tumor antigen p53 (Homo sapiens) (P04637 whole entry, looked up, the tested form may be a part): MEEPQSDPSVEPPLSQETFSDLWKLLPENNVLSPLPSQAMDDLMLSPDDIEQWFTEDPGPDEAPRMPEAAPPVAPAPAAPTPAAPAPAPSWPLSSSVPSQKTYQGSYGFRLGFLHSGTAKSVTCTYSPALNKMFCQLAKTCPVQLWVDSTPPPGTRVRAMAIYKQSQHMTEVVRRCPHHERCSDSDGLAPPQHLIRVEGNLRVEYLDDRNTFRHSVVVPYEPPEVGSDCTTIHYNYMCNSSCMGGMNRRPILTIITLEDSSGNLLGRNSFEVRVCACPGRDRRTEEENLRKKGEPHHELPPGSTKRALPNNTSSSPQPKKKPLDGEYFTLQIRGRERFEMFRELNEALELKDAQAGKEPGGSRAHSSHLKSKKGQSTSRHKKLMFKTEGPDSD
Text: TOX21_p53_BLA_p4 is a cell-based, single-readout assay that uses HCT116, a human intestinal cell line, […] in a 1536-well plate.TOX21_p53_BLA_p4_ratio is an assay readout measuring reporter gene via receptor activity and designed using inducible reporter (beta lactamase induction) detected with GAL4 b-lactamase reporter gene. The signal is derived from the ratio of cleaved (ch2) to uncleaved (ch1)reporter gene substrate used as the measure of target activity.Data from the assay component TOX21_p53_BLA_p4_ratio was analyzed into 1 assay endpoint. This assay endpoint, TOX21_p53_BLA_p4_ratio, was analyzed in the positive analysis fitting direction relative to DMSO as the negative control and baseline of activity. Using a type of inducible reporter, gain-of-signal activity can be used to understand changes in the reporter gene as they relate to the gene TP53. Furthermore, this assay endpoint can be referred to as a primary readout, because this assay has produced multiple assay endpoints where this ratio serves a reporter gene function to understand target activity. To generalize the intended target to other relatable targets, this assay endpoint is annotated to the DNA binding intended target family, where the subfamily is tumor suppressor.
Thawing Method: Place 14 mL of pre-warmed thaw medium into a 15 mL of conical tub. Remove the vial of cells to be thawed from liquid nitrogen and thaw rapidly by placing at 37C in a water bath with gentle agitation for 1-2 minutes. Decontaminate the vial by wiping with 70% ethanol before opening in a biological safety cabinet. Transfer the vial contents drop-wise into 14 mL of thaw medium in a sterile 15-mL conical tub. Centrifuge cells at 900 rpm for 4 minutes and resuspend in thaw medium. Transfer contents to the T75 tissue culture flask containing Thaw Medium and place flask in a humidified 37C/5% CO2 incubator. Switch to growth medium at first passage.Propagation Method: Aspirate medium, rinse once in DPBS, add 0.25% Trypsin/EDTA and swirl to coat the cell evenly. Add an equal volume of Growth Medium to inactivate Trypsin after 2-3 minutes incubation at 37C. Centrifuge cells at 900 rpm for 4 minutes and resuspend in growth medium. Cell should be passage or fed at least twice a week.Assay Protocol: Harvest cells from culture in growth medium and resuspend in assay medium. 2.2 Dispense 4000 cells/5 uL/well into 1536-well black/clear bottom plates using a Multidrop dispenser. After the cells were incubated at 37C for 5 hours, 23 nL of compounds dissolved in DMSO were transferred to the assay plate by a PinTool resulting in a 217-fold dilution. Incubate the plates for 16 hours at 37C, 5% CO2. Add 1 uL of 6X LiveBLAzer FRET B/G (CCF4-AM) Substrate Mixture to each well using a BioRAPTR dispenser and incubate the plates at room temperature for 2 hours. Measure fluorescence intensity at 460 and 530 nm emission and 405 nm excitation by an Envision detector. Data is expressed as the ratio of 460nm/530nm emissions. Add 4 uL of Cell-titer Glo to each well using BioRAPTR and incubate the plates at room temperature for 2 hours. Measure fluorescence intensity by a VewLux plate reader.
`Oc1ccccc1O` was tested, and the outcome was “inactive” and the AC50 was 73.5 µM (active).
`CN(C)CCCN1c2ccccc2Sc2ccc(Cl)cc21` was tested, and the AC50 was 20.6 µM (active) and the outcome was “inactive”.
`O=C(O)c1[nH]n(-c2ccc(S(=O)(=O)O)cc2)c(=O)c1N=Nc1ccc(S(=O)(=O)O)cc1` was tested, and the AC50 was 6.18e-05 µM (active).
With `CC(=O)S[C@H](C(=O)N[C@H]1Cc2ccccc2[C@H]2CCC[C@@H](C(=O)O)N2C1=O)C(C)C` the outcome was “inactive”.
With `CS(=O)(=O)c1ccc([C@@H](C[C@H]2CCC(=O)C2)C(=O)Nc2cnccn2)cc1Cl` the outcome was “inactive”.
`CCOCCOCCO` was tested, and the outcome was “inactive”.
For `CCC(C)N(C)C(=O)c1cc2ccccc2c(-c2ccccc2Cl)n1` (stereo not given), the outcome was “inactive”.
With `COc1ccc(C(=O)Nc2nc3ccccc3c(NCc3ccccc3)c2C#N)cc1` the AC50 was 72.8 µM (active).
`NC(=Nc1ccccc1)Nc1ccccc1` was tested, and the outcome was “inactive”.
`CN(C)C(=O)NC1(c2ccccc2)CCN(CC[C@@]2(c3ccc(F)c(F)c3)CN(C(=O)c3ccccc3)CCO2)CC1` was tested, and the outcome was “inactive”.
With `CC1=C(C)S(=O)(=O)CCS1(=O)=O` the outcome was “inactive”.
In the case of `CCc1nc(N)nc(N)c1-c1ccc(Cl)cc1`, the AC50 is reported as 47.9 µM (active) and the outcome is reported as “inactive”.
With `Cc1c(C)c2c(c(C)c1O)CCC(C)(COc1ccc(CC3SC(=O)NC3=O)cc1)O2` (stereo not given) the AC50 was 76 µM (active) and 35.5 µM (active).
For `NCCOCCOCCN`, the outcome was “inactive”.
For `O=C1c2c(O)cccc2Cc2cccc(O)c21`, the outcome was “inactive”.
With `Cc1ccc(C(C)(C)C)c(O)c1` the outcome was “inactive” and the AC50 was 69 µM (active).
In the case of `c1ccc2occc2c1`, the outcome is reported as “inactive”.
For `COC(=O)CCCC(=O)OC`, the outcome was “inactive”.
In the case of `O=C(O)CN(CC(=O)O)CC(=O)O`, the outcome is reported as “inactive”.
For `CCCCCCC(CCCCCCCCCCC(=O)OCC(COC(C)=O)OC(C)=O)OC(C)=O` (stereo not given), the outcome was “inactive”.
In the case of `CCc1cc(C2=C(C(=O)O)N(c3ccccc3C(F)(F)F)S(=O)(=O)c3ccccc32)cc2c1OCO2`, the AC50 is reported as 75.1 µM (active).
`C=CCCCCCCCCCCCC` was tested, and the outcome was “inactive”.
With `O=C1O[C@H]([C@H](O)CO)C(O)=C1O` the outcome was “inactive”.
`O=[Si]=O` was tested, and the outcome was “inactive”.
In the case of `CCCCC(CC)COC(=O)CCCCCCCC(=O)OCC(CC)CCCC` (stereo not given), the outcome is reported as “inactive”.
With `CCCC[C@H]1CN(CC2CCOCC2)C(=O)OC12CCN(C1(C)CCN(C(=O)c3c(C)ncnc3C)CC1)CC2` the outcome was “inactive”.
For `CC(C)c1cccc(C(C)C)c1NC(=O)NS(=O)(=O)c1cc(C(C)(C)O)co1`, the outcome was “inactive”.
In the case of `CCCCc1nc2cccnc2n1Cc1ccc(-c2ccccc2-c2nnn[nH]2)cc1`, the outcome is reported as “inactive”.
`CCCCCCCC(=O)OC` was tested, and the outcome was “inactive”.
For `CC1(C)C(=O)NC(=O)N1CO`, the outcome was “inactive”.
With `S=c1[nH]c2ccccc2s1` the outcome was “inactive”.
In the case of `C=CCc1ccc(OC)c(OC)c1`, the outcome is reported as “inactive”.
For `CCCCCCCCCC[N+](C)(C)[O-]`, the outcome was “inactive”.
`CN(C)C(=O)NC1(c2ccccc2)CCN(CCC[C@]2(c3ccc(Cl)c(Cl)c3)CCCN(C(=O)c3ccccc3)C2)CC1` was tested, and the outcome was “inactive”.
With `CN(C)CCCN(C)CCCN(C)C` the outcome was “inactive”.
For `Oc1ccc(O)cc1`, the outcome was “inactive”.
